For this test, the system named is Plasmodium falciparum NF54. Briefly: growth inhibition relative to untreated control; higher = more inhibition. Particulars: 72 h. An outline of the steps: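 Ring-stage P. falciparum NF54 parasites at 1% hematocrit and 1% parasitemia were dispensed at 100 μL/well into dark 96-well half-area plates and given a single dose of test compound at 5 μM or 1 μM for 72 h at 37 °C. Incubation took place in minimal RPMI, either alone or supplemented with the chorismate end-products folate (2.2 μM), pABA (7.3 μM), pHBA (7.3 μM), tyrosine (111 μM), phenylalanine (90 μM) and tryptophan. Growth inhibition was determined with SYBR Green relative to untreated wells, using uninfected erythrocytes for background.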

Setting [1] is: 1 µM, MM + chorismate end-products (CM screening medium).
The mark [2] stands for this setting: 5 µM, MM + chorismate end-products (CM screening medium).

Molecules are shown by their SMILES. Where only a bound is given, the exact number is not on record here.

In the case of `O=C(NCCc1c[nH]c2ccccc12)c1cc2ccccc2oc1=O`, the growth inhibition was 20.7% under setting [1]; 2.31% (1 µM, minimal medium (MM)); less than 0% under setting [2]; less than 0% (5 µM, minimal medium (MM)).

Regarding `CC(Oc1ccccc1)C(=O)Nc1nc(-c2ccccn2)cs1` (centres undefined), the growth inhibition is less than 0% under setting [1]; 38.4% (1 µM, minimal medium (MM)); 68.6% under setting [2]; 38.2% (5 µM, minimal medium (MM)).

As to `O=C(NCc1nnc2n1CCCCC2)c1ccc(-c2ccc(F)cc2)o1`, the growth inhibition is, setting by setting: under setting [1], less than 0%; (1 µM, minimal medium (MM)) less than 0%; under setting [2], less than 0%; (5 µM, minimal medium (MM)) less than 0%.

`CC(C)(C)c1cnc(NC(=O)c2ccccc2O)s1`: the growth inhibition is, setting by setting: under setting [1], 38.5%; (1 µM, minimal medium (MM)) 7.86%; under setting [2], 51.6%; (5 µM, minimal medium (MM)) 3.99%.

Consider `N=C(N)c1ccc(-c2cc(-c3ccccc3)on2)cc1`, for which the growth inhibition runs as follows: under setting [1], 2.89%; (1 µM, minimal medium (MM)) 5.06%; under setting [2], 86.7%; (5 µM, minimal medium (MM)) 71.2%.

`O=C(C1CCN(c2nnc(-n3cccc3)s2)CC1)N1CCC(Cc2ccccc2)CC1`: the growth inhibition by setting is: under setting [1], 6.31%; (1 µM, minimal medium (MM)) 8.02%; under setting [2], 48.7%; (5 µM, minimal medium (MM)) 8.81%.

Turning to `O=C(Nc1cnc2ccccc2c1)c1cccc(-n2cnnn2)c1`, the growth inhibition by setting is: under setting [1], 94.1%; (1 µM, minimal medium (MM)) 96.4%; under setting [2], 86.9%; (5 µM, minimal medium (MM)) 87.1%.

Take `Cc1cc(C(=O)Nc2cnn(Cc3ccc(Cl)cc3Cl)c2)no1`: the growth inhibition runs as follows: under setting [1], 80.3%; (1 µM, minimal medium (MM)) 72.9%; under setting [2], 88.6%; (5 µM, minimal medium (MM)) 87.4%.

As for `C[C@]1(O)C[C@@H](c2nc(-c3ccc4ccc(-c5ccccc5)nc4c3)c3c(N)nccn32)C1`, the growth inhibition is, setting by setting: under setting [1], 35%; (1 µM, minimal medium (MM)) 34.1%; under setting [2], 53.2%; (5 µM, minimal medium (MM)) 43.8%.

In the case of `c1ccc(Oc2ccc(-c3cncc(-c4ccc5[nH]ccc5c4)n3)cc2)cc1`, the growth inhibition runs as follows: under setting [1], greater than 100%; (1 µM, minimal medium (MM)) less than 0%; under setting [2], 86.5%; (5 µM, minimal medium (MM)) 91.5%.

As to `Nc1ccc2ncnc(Nc3ccc(OCc4cccc(F)c4)c(Cl)c3)c2c1`, the growth inhibition by setting is: under setting [1], 61.9%; (1 µM, minimal medium (MM)) 24.6%; under setting [2], 99.7%; (5 µM, minimal medium (MM)) 95.7%.

Turning to `CCc1ccc([C@@H]2C[C@H](C(F)(F)F)n3ncc(C(=O)NCc4ccc(OC)cc4)c3N2)cc1`, the growth inhibition reads like this: under setting [1], 31%; (1 µM, minimal medium (MM)) 6.61%; under setting [2], 24.8%; (5 µM, minimal medium (MM)) 3.56%.

With `OCc1ccc(-c2cncc(Nc3cccc(Cl)c3)c2)cc1`, the growth inhibition is, setting by setting: under setting [1], 78.7%; (1 µM, minimal medium (MM)) greater than 100%; under setting [2], 83.2%; (5 µM, minimal medium (MM)) 85%.

In the case of `Cc1ccc(Oc2ccc(NC(=O)CNc3ccccc3N3CCCC3=O)cc2)cc1`, the growth inhibition reads like this: under setting [1], 85.2%; (1 µM, minimal medium (MM)) 87.4%; under setting [2], 98.3%; (5 µM, minimal medium (MM)) 91.8%.

Take `CC(=O)N1CCN(c2ccc(Oc3ccc(Cl)cc3O)cc2)CC1`: the growth inhibition runs as follows: under setting [1], 48.6%; (1 µM, minimal medium (MM)) 13.5%; under setting [2], less than 0%; (5 µM, minimal medium (MM)) less than 0%.

On to `CO[C@@H](C(=O)N1Cc2[nH]nc(NC(=O)c3ccc(N4CCN(C)CC4)cc3)c2C1)c1ccccc1`, for which the growth inhibition came out at 45.1% under setting [1]; 55.3% (1 µM, minimal medium (MM)); 90% under setting [2]; 90.1% (5 µM, minimal medium (MM)).

As to `C[C@@H]1[C@H](O)[C@@H](C)/C=C/C=C/C=C/C=C/C=C/C=C/C=C/[C@H](O[C@@H]2O[C@H](C)[C@@H](O)[C@H](N)[C@@H]2O)C[C@@H]2O[C@](O)(C[C@@H](O)C[C@@H](O)[C@H](O)CC[C@@H](O)C[C@@H](O)CC(=O)O[C@H]1C)C[C@H](O)[C@H]2C(=O)O`, the growth inhibition under setting [1] came out at 86.2%; the growth inhibition (1 µM, minimal medium (MM)) was determined as 89.8%; the growth inhibition under setting [2] is greater than 100%; the growth inhibition (5 µM, minimal medium (MM)) worked out at 97.9%.

Consider `O=C(NC1=NCCS1)c1sc2cc(F)ccc2c1Cl`, for which the growth inhibition under setting [1] amounted to 25.1%; the growth inhibition (1 µM, minimal medium (MM)) turned out to be 4.51%; the growth inhibition under setting [2] was less than 0%; the growth inhibition (5 µM, minimal medium (MM)) is less than 0%.

As to `COc1ccc2nc(C)cc(OCC(=O)Nc3ccccc3OC)c2c1`, the growth inhibition is 11.7% under setting [1]; less than 0% (1 µM, minimal medium (MM)); less than 0% under setting [2]; 27.5% (5 µM, minimal medium (MM)).

As to `COc1cccc(-c2nc3c(N4CCCC4)cccc3n2CC2CCCN2)n1` (centres undefined), the growth inhibition under setting [1] is 79.8%; the growth inhibition (1 µM, minimal medium (MM)) is 71.2%; the growth inhibition under setting [2] turned out to be 96.1%; the growth inhibition (5 µM, minimal medium (MM)) was 89.8%.

Take `Cc1ccc(NC(=O)CC2COc3ccccc3O2)cc1Cl` (centres undefined): the growth inhibition under setting [1] came out at 23.4%; the growth inhibition (1 µM, minimal medium (MM)) is 10.6%; the growth inhibition under setting [2] is less than 0%; the growth inhibition (5 µM, minimal medium (MM)) was less than 0%.

As to `CC(=O)Nc1ccc(-c2noc(CC3CCCN(Cc4cccc(F)c4C)C3)n2)cc1` (centres undefined), the growth inhibition runs as follows: under setting [1], 25.8%; (1 µM, minimal medium (MM)) less than 0%; under setting [2], 93.6%; (5 µM, minimal medium (MM)) 82%.

For the compound `Nc1ncnc2c1ncn2C[C@@H](O)[C@@H](O)C(=O)O`, the growth inhibition is, setting by setting: under setting [1], 44.8%; (1 µM, minimal medium (MM)) 43%; under setting [2], 48.6%; (5 µM, minimal medium (MM)) less than 0%.

`CCc1nc2ccc(C(=O)NCc3ccc4c(c3)OCO4)cn2c1N(C)Cc1cccs1`: the growth inhibition under setting [1] turned out to be 21.4%; the growth inhibition (1 µM, minimal medium (MM)) is less than 0%; the growth inhibition under setting [2] is less than 0%; the growth inhibition (5 µM, minimal medium (MM)) is less than 0%.

For `O=C(c1cc2ccccc2o1)N1CCN(Cc2ccc3c(c2)OCO3)CC1`, the growth inhibition reads like this: under setting [1], 15.1%; (1 µM, minimal medium (MM)) 12.4%; under setting [2], less than 0%; (5 µM, minimal medium (MM)) less than 0%.

Regarding `CC(C)(C)CN1C(=O)C(c2ccccc2)(c2ccccc2)N=C1N`, the growth inhibition is, setting by setting: under setting [1], 45.9%; (1 µM, minimal medium (MM)) 45.7%; under setting [2], 57.1%; (5 µM, minimal medium (MM)) 34.9%.

`Cc1ccc(NC(=O)c2cc(S(=O)(=O)NC(C)(C)C)ccc2C)nc1`: the growth inhibition by setting is: under setting [1], 70.6%; (1 µM, minimal medium (MM)) 52.9%; under setting [2], 93%; (5 µM, minimal medium (MM)) 94.5%.

On to `COc1ccc(Cn2cnc3c(-c4ccco4)nc(Cl)nc32)cc1`, for which the growth inhibition is less than 0% under setting [1]; 13.5% (1 µM, minimal medium (MM)); 48.9% under setting [2]; 23.6% (5 µM, minimal medium (MM)).

Turning to `Nc1ncnc2c1c(Cc1cccc3ccccc13)nn2CC1CCNCC1`, the growth inhibition was 18.3% under setting [1]; 59.9% (1 µM, minimal medium (MM)); 19.1% under setting [2]; less than 0% (5 µM, minimal medium (MM)).

Take `COc1ccc(OC)c(NCc2ccc3nc(N)nc(N)c3c2Cl)c1`: the growth inhibition under setting [1] amounted to 99.9%; the growth inhibition (1 µM, minimal medium (MM)) was greater than 100%; the growth inhibition under setting [2] was 96.1%; the growth inhibition (5 µM, minimal medium (MM)) was found to be 94.2%.

`CCCCc1ccc(C(=O)Nc2nccc3ccccc23)nc1`: the growth inhibition under setting [1] amounted to 6.6%; the growth inhibition (1 µM, minimal medium (MM)) is less than 0%; the growth inhibition under setting [2] came to 11.6%; the growth inhibition (5 µM, minimal medium (MM)) came out at 18.4%.

Values taken from the supplement of paper PMC6763611.
